Measurements published in PubChem BioAssay (NCI).
About 79,000 compounds went through this panel and 15% of them were active in at least one assay; those are over-represented in the sample as a whole. Unmarked numbers belong to inactive results. Activity calls are given as the source filed them. Cut-off read from the data, not from the text of the source: active = growth inhibition above about 70%; inactive = the rest.

Test: NCI Yeast Anticancer Drug Screen. Data for the sgs1 strain (AID 173);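 note: 0% = growth of vehicle-only control cultures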
Settings: S. cerevisiae sgs1 mutant, hits give high values
Experimental: Growth inhibition of yeast strains with defined genetic alterations is measured as a screen for potential anti-cancer activity. Selected strains with alterations in DNA damage repair or cell cycle control were exposed to compounds and growth inhibition was measured relative to vehicle treated controls. The strain used in this assay is sgs1

Q: With `CCCCCCCCCCCCCCCCCCNC` as the compound, how does the growth inhibition (at 1.2 µM) read?
A: -9%

Q: And the growth inhibition (at 3.7 µM)?
A: -27%

Q: What about the growth inhibition (at 11.0 µM) of the same compound?
A: -27%

Q: What about the growth inhibition (at 33.0 µM) of the same compound?
A: -16%

Q: And the growth inhibition (at 100.0 µM)?
A: 87% (active)

Q: Which growth inhibition (at 1.2 µM) does the source give for `CCOC(=O)C1=C(C(=O)c2ccccc2)C(c2ccccc2[N+](=O)[O-])C(C(=O)c2ccccc2)=C(C(=O)OCC)N1` here?
A: -2%

Q: What about the growth inhibition (at 3.7 µM) of the same compound?
A: 1%

Q: What about the growth inhibition (at 11.0 µM) of the same compound?
A: 5%

Q: What about the growth inhibition (at 33.0 µM) of the same compound?
A: 7%

Q: And the growth inhibition (at 100.0 µM)?
A: 17%

Q: With `c1ccc2c(c1)NC(NC1Nc3ccccc3N1)N2` as the compound, how does the growth inhibition (at 1.2 µM) read?
A: 0%

Q: What about the growth inhibition (at 3.7 µM) of the same compound?
A: 3%

Q: And the growth inhibition (at 11.0 µM)?
A: 9%

Q: And the growth inhibition (at 33.0 µM)?
A: 12%

Q: And the growth inhibition (at 100.0 µM)?
A: 16%

Q: For `NC1=NS(=O)(=O)N=C(N)C1=Cc1ccc([N+](=O)[O-])o1`, which growth inhibition (at 1.2 µM) is on record?
A: -15%

Q: What about the growth inhibition (at 3.7 µM) of the same compound?
A: -10%

Q: And the growth inhibition (at 11.0 µM)?
A: 18%

Q: What about the growth inhibition (at 33.0 µM) of the same compound?
A: 45%

Q: And the growth inhibition (at 100.0 µM)?
A: 98% (active)

Q: Which growth inhibition (at 1.2 µM) does the source give for `Fc1ccc(NC(=S)SCc2ccc(Cl)c(Cl)c2)cc1F` here?
A: -5%

Q: What about the growth inhibition (at 3.7 µM) of the same compound?
A: -1%

Q: What about the growth inhibition (at 11.0 µM) of the same compound?
A: 44%

Q: What about the growth inhibition (at 33.0 µM) of the same compound?
A: 99% (active)

Q: And the growth inhibition (at 100.0 µM)?
A: 97% (active)

Q: Which results are given for `O=C(N=Nc1ccccc1Cl)NNc1ccccc1Cl`?
A: growth inhibition (at 1.2 µM): 9%; growth inhibition (at 3.7 µM): 5%; growth inhibition (at 11.0 µM): 9%; growth inhibition (at 33.0 µM): 21%; growth inhibition (at 100.0 µM): 19%

Q: Which growth inhibition (at 1.2 µM) does the source give for `COc1ccc2c(c1)C(=O)c1ccccc1C2` here?
A: -3%

Q: What about the growth inhibition (at 3.7 µM) of the same compound?
A: -4%

Q: And the growth inhibition (at 11.0 µM)?
A: 0%

Q: And the growth inhibition (at 33.0 µM)?
A: 0%

Q: And the growth inhibition (at 100.0 µM)?
A: 1%

Q: With `O=C(/C=C/c1cccc(Br)c1)c1cccs1` as the compound, how does the growth inhibition (at 1.2 µM) read?
A: -17%

Q: And the growth inhibition (at 3.7 µM)?
A: 0%

Q: And the growth inhibition (at 11.0 µM)?
A: 78% (active)

Q: And the growth inhibition (at 33.0 µM)?
A: 98% (active)

Q: What about the growth inhibition (at 100.0 µM) of the same compound?
A: 94% (active)
